# Measurements as given in ChEMBL document CHEMBL1961873, “Compounds: GSK PKIS; Assays: Nanosyn kinase panel” (2012).
# Key:
# [1] = target: 5'-AMP-activated protein kinase catalytic subunit alpha-2 (Homo sapiens) (UniProt P54646); conditions: at 1 µM
# [2] = target: T1, NUAK family SNF1-like kinase 1 (Homo sapiens) (UniProt O60285); conditions: at 0.1 µM
# T1 sequence (whole entry): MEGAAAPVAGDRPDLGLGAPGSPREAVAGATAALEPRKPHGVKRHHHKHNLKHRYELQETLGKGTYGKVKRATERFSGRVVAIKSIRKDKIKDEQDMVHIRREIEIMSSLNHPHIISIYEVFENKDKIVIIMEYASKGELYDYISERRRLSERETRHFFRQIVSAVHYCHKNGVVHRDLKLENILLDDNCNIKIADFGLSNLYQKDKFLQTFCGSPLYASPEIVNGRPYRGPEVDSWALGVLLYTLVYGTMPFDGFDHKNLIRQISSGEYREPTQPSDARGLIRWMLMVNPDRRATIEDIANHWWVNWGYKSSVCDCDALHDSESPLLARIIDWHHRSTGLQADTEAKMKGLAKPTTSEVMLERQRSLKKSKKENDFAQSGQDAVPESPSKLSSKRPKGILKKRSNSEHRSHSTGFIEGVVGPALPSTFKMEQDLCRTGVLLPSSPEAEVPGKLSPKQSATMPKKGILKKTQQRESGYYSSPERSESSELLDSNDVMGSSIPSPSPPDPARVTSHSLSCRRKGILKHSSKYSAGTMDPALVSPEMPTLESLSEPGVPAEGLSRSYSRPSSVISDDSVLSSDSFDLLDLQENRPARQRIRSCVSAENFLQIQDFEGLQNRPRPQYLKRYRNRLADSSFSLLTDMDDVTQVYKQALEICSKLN
# [3] = target: T1, NUAK family SNF1-like kinase 1 (Homo sapiens); conditions: at 1 µM
# [4] = target: T2, Serine/threonine-protein kinase BRSK1 (Homo sapiens) (UniProt Q8TDC3); conditions: at 0.1 µM
# T2 sequence (whole entry): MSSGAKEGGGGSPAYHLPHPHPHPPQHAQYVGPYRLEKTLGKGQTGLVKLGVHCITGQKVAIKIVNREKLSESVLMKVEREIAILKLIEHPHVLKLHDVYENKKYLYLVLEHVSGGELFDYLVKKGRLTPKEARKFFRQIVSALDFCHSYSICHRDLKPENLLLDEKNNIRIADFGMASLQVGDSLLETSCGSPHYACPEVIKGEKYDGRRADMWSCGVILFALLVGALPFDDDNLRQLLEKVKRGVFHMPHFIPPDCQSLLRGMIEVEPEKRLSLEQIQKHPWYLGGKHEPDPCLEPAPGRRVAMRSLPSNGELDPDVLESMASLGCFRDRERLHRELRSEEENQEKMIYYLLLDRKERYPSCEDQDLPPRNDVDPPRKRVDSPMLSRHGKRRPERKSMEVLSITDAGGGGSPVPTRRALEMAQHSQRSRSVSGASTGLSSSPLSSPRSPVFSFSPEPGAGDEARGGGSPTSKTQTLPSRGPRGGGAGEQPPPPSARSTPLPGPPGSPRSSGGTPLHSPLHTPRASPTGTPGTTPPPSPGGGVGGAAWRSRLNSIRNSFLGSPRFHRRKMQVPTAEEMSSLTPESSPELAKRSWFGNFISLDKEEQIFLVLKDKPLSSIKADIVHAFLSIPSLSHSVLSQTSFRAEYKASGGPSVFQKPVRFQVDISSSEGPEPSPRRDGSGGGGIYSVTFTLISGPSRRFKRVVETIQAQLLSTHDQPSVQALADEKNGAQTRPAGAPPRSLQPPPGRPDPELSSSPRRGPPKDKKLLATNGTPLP
# [5] = target: T2, Serine/threonine-protein kinase BRSK1 (Homo sapiens); conditions: at 1 µM
# [6] = target: T3, Serine/threonine-protein kinase BRSK2 (Homo sapiens) (UniProt Q8IWQ3); conditions: at 0.1 µM
# T3 sequence (whole entry): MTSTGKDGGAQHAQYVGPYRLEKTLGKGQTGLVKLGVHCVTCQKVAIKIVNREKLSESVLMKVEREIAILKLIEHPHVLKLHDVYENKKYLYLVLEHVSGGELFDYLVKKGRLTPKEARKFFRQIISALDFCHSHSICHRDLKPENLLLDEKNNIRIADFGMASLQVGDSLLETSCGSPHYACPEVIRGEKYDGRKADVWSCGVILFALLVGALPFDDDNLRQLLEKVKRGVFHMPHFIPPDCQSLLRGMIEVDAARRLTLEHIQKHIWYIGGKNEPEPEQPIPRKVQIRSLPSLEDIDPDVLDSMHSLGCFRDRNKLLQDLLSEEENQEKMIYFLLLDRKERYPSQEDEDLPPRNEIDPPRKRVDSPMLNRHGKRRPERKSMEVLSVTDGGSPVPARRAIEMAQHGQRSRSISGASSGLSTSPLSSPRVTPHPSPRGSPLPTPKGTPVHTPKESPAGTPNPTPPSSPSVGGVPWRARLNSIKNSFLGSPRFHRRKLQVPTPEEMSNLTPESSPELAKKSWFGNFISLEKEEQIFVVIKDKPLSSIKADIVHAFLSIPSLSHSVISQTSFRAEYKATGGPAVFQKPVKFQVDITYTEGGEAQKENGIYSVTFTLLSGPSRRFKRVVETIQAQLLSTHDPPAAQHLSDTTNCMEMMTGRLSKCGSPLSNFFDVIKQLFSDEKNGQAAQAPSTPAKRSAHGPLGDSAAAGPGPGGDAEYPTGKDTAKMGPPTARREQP
# [7] = target: T3, Serine/threonine-protein kinase BRSK2 (Homo sapiens); conditions: at 1 µM
# [8] = target: Calcium/calmodulin-dependent protein kinase type 1D (Homo sapiens) (UniProt Q8IU85); conditions: at 0.1 µM
# [9] = target: Calcium/calmodulin-dependent protein kinase type 1D (Homo sapiens) (UniProt Q8IU85); conditions: at 1 µM
# [10] = target: Calcium/calmodulin-dependent protein kinase type II subunit alpha (Homo sapiens) (UniProt Q9UQM7); conditions: at 0.1 µM
# [11] = target: Calcium/calmodulin-dependent protein kinase type II subunit alpha (Homo sapiens) (UniProt Q9UQM7); conditions: at 1 µM
# [12] = target: Calcium/calmodulin-dependent protein kinase type II subunit delta (Homo sapiens) (UniProt Q13557); conditions: at 0.1 µM
# [13] = target: Calcium/calmodulin-dependent protein kinase type II subunit delta (Homo sapiens) (UniProt Q13557); conditions: at 1 µM
# [14] = target: T4, Calcium/calmodulin-dependent protein kinase type IV (Homo sapiens) (UniProt Q16566); conditions: at 0.1 µM
# T4 sequence (whole entry): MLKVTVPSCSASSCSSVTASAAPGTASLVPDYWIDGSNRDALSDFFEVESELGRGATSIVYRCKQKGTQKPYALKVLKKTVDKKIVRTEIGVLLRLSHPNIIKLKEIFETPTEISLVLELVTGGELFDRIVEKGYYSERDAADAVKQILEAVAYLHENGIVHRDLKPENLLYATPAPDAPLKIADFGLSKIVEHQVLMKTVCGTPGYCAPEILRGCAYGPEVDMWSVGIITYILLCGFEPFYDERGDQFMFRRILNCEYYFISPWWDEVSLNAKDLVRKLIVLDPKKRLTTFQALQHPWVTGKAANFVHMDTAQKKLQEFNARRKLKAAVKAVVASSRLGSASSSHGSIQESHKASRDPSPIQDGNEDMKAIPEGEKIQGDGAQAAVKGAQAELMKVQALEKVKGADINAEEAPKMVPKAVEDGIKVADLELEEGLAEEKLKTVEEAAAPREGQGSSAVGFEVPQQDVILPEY
# [15] = target: T4, Calcium/calmodulin-dependent protein kinase type IV (Homo sapiens); conditions: at 1 µM
# [16] = target: T5, Serine/threonine-protein kinase Chk1 (Homo sapiens) (UniProt O14757); conditions: at 0.1 µM
# T5 sequence (whole entry): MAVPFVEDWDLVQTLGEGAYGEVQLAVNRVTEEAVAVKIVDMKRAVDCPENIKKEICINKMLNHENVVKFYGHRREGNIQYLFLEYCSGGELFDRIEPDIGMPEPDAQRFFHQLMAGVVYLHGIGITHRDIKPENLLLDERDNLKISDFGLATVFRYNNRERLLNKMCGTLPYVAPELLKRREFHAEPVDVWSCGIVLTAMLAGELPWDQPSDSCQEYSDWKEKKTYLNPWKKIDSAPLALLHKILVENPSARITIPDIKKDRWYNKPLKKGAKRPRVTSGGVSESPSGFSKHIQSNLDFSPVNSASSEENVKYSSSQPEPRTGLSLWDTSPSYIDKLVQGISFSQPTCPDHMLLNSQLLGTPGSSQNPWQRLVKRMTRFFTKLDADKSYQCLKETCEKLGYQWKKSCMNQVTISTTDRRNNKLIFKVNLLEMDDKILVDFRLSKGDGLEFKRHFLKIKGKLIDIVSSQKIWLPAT
# [17] = target: T5, Serine/threonine-protein kinase Chk1 (Homo sapiens); conditions: at 1 µM
# [18] = target: Serine/threonine-protein kinase Chk2 (Homo sapiens) (UniProt O96017); conditions: at 0.1 µM
# [19] = target: Serine/threonine-protein kinase Chk2 (Homo sapiens) (UniProt O96017); conditions: at 1 µM
# [20] = target: Death-associated protein kinase 1 (Homo sapiens) (UniProt P53355); conditions: at 0.1 µM;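 note: reported figure is the mean inhibition of DAPK1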
# Sequence of Death-associated protein kinase 1 (Homo sapiens) (P53355 whole entry, looked up): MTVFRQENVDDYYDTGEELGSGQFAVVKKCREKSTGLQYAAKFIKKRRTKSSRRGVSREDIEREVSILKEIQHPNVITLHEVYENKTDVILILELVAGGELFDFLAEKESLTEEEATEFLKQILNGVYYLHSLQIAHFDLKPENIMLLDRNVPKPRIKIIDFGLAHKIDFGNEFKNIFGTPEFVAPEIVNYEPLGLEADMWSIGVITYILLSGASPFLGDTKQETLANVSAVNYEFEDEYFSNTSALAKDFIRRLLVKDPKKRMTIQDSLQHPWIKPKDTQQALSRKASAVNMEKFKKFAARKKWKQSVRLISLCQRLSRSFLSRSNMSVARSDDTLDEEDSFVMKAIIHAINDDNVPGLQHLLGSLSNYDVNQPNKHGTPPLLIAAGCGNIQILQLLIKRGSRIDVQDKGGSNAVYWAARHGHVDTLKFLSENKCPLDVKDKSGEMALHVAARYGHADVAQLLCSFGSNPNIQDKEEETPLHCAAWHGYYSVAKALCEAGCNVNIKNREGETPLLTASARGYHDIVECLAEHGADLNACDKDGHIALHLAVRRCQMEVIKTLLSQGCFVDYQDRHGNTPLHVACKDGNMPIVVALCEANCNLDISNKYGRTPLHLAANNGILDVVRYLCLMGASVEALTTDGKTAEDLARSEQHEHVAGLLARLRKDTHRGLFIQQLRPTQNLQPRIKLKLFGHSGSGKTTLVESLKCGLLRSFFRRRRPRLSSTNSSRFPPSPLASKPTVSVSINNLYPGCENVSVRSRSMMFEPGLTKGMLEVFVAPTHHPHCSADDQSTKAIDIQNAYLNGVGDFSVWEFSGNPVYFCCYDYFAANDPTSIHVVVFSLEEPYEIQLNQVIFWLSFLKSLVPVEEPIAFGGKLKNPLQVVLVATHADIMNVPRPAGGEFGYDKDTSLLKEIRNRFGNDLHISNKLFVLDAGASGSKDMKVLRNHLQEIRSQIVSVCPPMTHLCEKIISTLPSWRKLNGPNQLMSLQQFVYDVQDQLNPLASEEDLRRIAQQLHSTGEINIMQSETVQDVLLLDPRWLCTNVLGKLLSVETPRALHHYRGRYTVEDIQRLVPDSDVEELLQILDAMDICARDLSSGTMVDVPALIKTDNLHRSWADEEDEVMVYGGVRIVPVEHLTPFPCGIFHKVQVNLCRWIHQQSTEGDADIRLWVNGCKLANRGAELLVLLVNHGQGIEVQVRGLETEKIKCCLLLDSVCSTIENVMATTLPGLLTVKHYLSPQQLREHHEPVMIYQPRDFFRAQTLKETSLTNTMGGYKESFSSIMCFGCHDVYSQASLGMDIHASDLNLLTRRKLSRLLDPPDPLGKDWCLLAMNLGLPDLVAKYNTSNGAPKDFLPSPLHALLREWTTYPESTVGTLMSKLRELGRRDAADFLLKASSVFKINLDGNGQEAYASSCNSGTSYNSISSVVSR
# Sequence of Calcium/calmodulin-dependent protein kinase type II subunit alpha (Homo sapiens) (Q9UQM7 whole entry): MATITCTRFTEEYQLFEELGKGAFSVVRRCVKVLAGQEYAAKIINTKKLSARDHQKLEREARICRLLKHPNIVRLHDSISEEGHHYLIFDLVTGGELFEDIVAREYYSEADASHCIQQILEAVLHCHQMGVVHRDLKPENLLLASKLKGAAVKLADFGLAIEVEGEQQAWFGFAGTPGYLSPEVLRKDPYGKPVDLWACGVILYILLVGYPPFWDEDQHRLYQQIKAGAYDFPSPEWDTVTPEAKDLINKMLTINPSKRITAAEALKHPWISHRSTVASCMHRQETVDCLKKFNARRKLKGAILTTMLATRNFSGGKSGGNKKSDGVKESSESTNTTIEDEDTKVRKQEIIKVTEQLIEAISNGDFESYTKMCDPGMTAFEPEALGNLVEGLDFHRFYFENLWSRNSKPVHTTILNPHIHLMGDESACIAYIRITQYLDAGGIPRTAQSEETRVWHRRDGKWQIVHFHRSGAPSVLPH
# Sequence of Calcium/calmodulin-dependent protein kinase type II subunit delta (Homo sapiens) (Q13557 whole entry): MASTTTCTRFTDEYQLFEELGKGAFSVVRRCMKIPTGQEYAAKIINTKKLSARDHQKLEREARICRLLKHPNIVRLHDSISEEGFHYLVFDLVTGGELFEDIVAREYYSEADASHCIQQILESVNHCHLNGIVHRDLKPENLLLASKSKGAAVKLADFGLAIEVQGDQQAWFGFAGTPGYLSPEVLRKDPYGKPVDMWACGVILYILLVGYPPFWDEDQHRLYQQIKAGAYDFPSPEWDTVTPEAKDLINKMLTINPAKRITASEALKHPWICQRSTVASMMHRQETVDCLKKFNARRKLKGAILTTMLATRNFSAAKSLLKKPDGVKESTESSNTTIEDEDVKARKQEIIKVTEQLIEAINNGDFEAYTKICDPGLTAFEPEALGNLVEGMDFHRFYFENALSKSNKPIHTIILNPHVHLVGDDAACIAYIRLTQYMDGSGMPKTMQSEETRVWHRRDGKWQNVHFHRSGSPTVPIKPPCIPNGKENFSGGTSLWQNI
# Sequence of 5'-AMP-activated protein kinase catalytic subunit alpha-2 (Homo sapiens) (P54646 whole entry, looked up): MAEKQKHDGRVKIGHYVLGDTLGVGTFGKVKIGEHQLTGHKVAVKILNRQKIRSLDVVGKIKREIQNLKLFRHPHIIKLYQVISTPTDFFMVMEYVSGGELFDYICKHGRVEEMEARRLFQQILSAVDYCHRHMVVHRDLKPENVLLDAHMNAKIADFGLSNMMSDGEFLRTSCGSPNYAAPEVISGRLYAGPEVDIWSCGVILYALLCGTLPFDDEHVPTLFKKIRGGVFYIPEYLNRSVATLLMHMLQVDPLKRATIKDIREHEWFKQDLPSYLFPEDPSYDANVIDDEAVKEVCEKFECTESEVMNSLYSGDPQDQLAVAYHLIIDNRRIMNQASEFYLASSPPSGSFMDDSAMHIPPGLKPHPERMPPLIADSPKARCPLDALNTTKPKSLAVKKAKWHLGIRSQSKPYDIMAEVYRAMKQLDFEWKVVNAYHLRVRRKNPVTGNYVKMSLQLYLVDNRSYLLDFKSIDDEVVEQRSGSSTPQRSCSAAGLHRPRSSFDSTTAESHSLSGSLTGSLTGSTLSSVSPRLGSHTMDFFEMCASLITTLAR
# Sequence of Serine/threonine-protein kinase Chk2 (Homo sapiens) (O96017 whole entry): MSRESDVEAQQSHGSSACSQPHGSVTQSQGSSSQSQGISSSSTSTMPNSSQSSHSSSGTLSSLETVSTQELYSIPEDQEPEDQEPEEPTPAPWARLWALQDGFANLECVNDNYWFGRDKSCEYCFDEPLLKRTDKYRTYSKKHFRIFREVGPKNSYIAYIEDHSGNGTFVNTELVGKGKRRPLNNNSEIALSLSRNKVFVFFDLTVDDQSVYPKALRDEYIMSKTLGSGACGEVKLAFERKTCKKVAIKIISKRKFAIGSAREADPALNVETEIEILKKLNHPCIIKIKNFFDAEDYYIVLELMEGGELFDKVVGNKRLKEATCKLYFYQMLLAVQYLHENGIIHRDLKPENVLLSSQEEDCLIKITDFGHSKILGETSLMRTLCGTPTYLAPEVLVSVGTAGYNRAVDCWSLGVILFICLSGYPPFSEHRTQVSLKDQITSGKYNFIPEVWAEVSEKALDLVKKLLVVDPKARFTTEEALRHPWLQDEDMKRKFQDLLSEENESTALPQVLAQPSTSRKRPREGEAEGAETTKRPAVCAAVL
# Sequence of Calcium/calmodulin-dependent protein kinase type 1D (Homo sapiens) (Q8IU85 whole entry, looked up): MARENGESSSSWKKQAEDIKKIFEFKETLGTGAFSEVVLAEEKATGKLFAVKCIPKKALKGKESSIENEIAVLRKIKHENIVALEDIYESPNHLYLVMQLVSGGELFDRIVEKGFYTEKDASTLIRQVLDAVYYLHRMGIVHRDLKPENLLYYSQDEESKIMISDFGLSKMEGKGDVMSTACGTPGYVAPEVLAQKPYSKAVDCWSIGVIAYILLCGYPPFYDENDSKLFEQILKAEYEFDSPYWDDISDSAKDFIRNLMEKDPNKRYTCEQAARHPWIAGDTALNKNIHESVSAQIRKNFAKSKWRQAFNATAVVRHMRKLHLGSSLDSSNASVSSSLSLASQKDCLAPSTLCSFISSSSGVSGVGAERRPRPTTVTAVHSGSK
Compound,inhibition [1] [%],inhibition [2] [%],inhibition [3] [%],inhibition [4] [%],inhibition [5] [%],inhibition [6] [%],inhibition [7] [%],inhibition [8] [%],inhibition [9] [%],inhibition [10] [%],inhibition [11] [%],inhibition [12] [%],inhibition [13] [%],inhibition [14] [%],inhibition [15] [%],inhibition [16] [%],inhibition [17] [%],inhibition [18] [%],inhibition [19] [%],inhibition [20] [%]
CCn1c(-c2nonc2N)nc2c(C#CC(C)(C)O)nc(O[C@@H](CN)c3ccccc3)cc21,68.1,24.4,69.6,6.66,38.4,13.7,58.8,13.2,29.4,-1.19,1.68,-0.76,14.3,-0.23,4.51,-3.48,31.1,2.31,26.7,-0.91
Fc1ccc(-c2ncn(C3CCNCC3)c2-c2ccnc(Oc3ccccc3)n2)cc1,-1.95,-1.26,2.38,-0.19,-0.55,0.01,2.57,-1.05,0.14,-0.23,-2.16,1.37,2.5,-1.82,-2.43,-1.72,0.04,1.16,1.46,-0.62
CCn1c(-c2nonc2N)nc2c(C#CC(C)(C)O)ncc(OC[C@@H]3CCCN3)c21,4.25,6.58,34.4,-0.75,1.83,0.98,1.11,0.27,0.84,1.28,-2.05,0.64,0.35,0.16,-0.65,-1.63,2.95,0.37,1.08,1.35
COc1cc(C=NNc2ncnc3c2cnn3Cc2ccccc2)ccc1O,-3.45,7.72,27.6,-0.74,1.48,0.53,2.95,0.1,0.78,-5,-4.25,-4.62,-0.47,-2.48,-3.98,-2.18,-3.22,-3.42,-3.47,-3.06
NS(=O)(=O)c1ccc(N/C=C2\C(=O)Nc3ccc4ncsc4c32)cc1,42.8,59.2,69.1,17.6,53.1,33,62.4,0.05,0.92,2.56,3.49,4.43,16.3,-1.62,-1.06,7.84,33,4.73,19.1,5.66
Cc1cc(-c2ccco2)cc(C)c1/C=C/c1cncc(-c2nn[nH]n2)c1,2.58,-1.33,-1.37,-0.09,1.13,0.76,0.62,0.45,-0.49,1.37,-0.97,-0.09,0.35,1.45,1.06,-8.36,-1.92,-0.74,-0.4,1.92
NS(=O)(=O)c1ccc(-c2ccc3c(NC(=O)C4CC4)n[nH]c3c2)cc1,5.62,3.06,8.32,3.64,6.53,4.08,7.2,-1.85,0.84,3.17,3.21,2.57,3.65,0.18,0.35,1.61,4.16,1.56,2.29,3.27
